MRP reversal: reversal of MRP1-mediated doxorubicin resistance, primary screen, H69AR cells, doxorubicin co-treatment. 0.04% of 85,000 active. H69AR cells + 2 uM doxorubicin, CellTiter-Glo, 72 h. AID 602, 2007. differential viability (reversal), % at 10 µM;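 active = viability drop by adding the cancer drug above about 55%, with treated viability meeting a 40% cutoff, limit read from the data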;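 note: viability without doxorubicin minus viability with 2 µM doxorubicin for each compound; larger differential means the compound sensitizes cells more to doxorubicin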
GALR2 blocker: GALR2 antagonists in receptor-expressing cells, primary screen; antagonist mode; inhibition, % at 4 µM; 0.39% of 140,000 active; AID 828, 2007; in the data active = inhibition above about 27%;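 note: cells stimulated with galanin 1-16 at roughly its EC80; 0% = agonist challenge control and 100% = basal control without agonist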
Target sequence (O43603 whole entry, looked up): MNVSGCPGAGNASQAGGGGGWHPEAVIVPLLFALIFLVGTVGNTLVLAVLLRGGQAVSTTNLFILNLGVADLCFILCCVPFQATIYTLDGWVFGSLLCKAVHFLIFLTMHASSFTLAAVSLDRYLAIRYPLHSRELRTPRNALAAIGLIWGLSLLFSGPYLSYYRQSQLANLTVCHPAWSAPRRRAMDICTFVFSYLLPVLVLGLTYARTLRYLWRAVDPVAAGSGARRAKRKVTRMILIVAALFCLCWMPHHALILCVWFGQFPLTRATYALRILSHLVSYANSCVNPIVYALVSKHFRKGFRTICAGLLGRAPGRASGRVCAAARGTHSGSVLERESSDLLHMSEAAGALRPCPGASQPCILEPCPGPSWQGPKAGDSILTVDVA
S1P2 antag: human S1P2 receptor antagonists, primary screen, cell-based; AID 736, 2007; 0.21% of 97,000 active; Sphingosine 1-phosphate receptor 2 (Homo sapiens), O95136; inhibition, % at 5 µM; cell-based S1P2 antagonist assay, inhibition at 5 uM; in the data active = inhibition above about 45%;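 note: CRE beta-lactamase reporter cells expressing human S1P2 stimulated with S1P; 0% = agonist at EC80 alone and 100% = agonist plus reference antagonist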
MRP-1 activ: H69AR viability gain despite doxorubicin, primary screen, MRP-1 activator project, H69AR cells, CellTiter-Glo; viability rescue; viability increase, % at 10 µM; 0.61% of 140,000 active; AID 799, 2007;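 active = viability gain under doxorubicin at or above a set limit, the compound median plus 3 SD, cut at about 4.7% in these data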;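 note: MRP-1 overexpressing cells given doxorubicin 25 µM after compound pretreatment; 18-22 h compound pretreatment then 72 h with doxorubicin before readout; 0% = doxorubicin-only wells and 100% = vehicle-treated cells without doxorubicin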
GALR2 agonist: GALR2 receptor agonists, primary screen, cell-based | Galanin receptor type 2 (Homo sapiens), O43603 | GALR2-expressing cells, agonist activation read-out | activation, % (concentration not given with the values) | 0.48% of 140,000 active | AID 803, 2007; in the data active = activation above about 5%, passing the limit was not always enough;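 note: 0% = vehicle buffer wells and 100% = reference agonist at full effect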
S1P2 agonist: S1P2 receptor agonists, primary screen, cell-based; 0.46% of 97,000 active; S1P2-expressing cell line, agonist reporter read-out; activation, % at 4.5 µM; in the data active = activation above about 16%;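 note: 0% = vehicle low control and 100% = maximal reference agonist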
Active calls of the source: *; / = not tested or not shown. In the library only some 1.8% were active in any assay of this set; here they are far more common.

SMILES	MRP reversal	GALR2 blocker	S1P2 antag	MRP-1 activ	GALR2 agonist	S1P2 agonist
CCN(CC)c1ccc(-c2nn3c(-c4n[nH]c5c4CCC5)nnc3s2)cc1	-26	4	3	-4	6.3*	-1
CS(=O)(=O)c1ncc(Cl)c(C(=O)Nc2ccc(N3CCOCC3)cc2)n1	0	29*	/	0	-1	/
C=CCn1c(NS(=O)(=O)c2ccccc2)c(S(=O)(=O)c2ccc(C)cc2)c2nc3ccccc3nc21	/	-7	/	2	3	/
CCCCc1ccc(NC(=O)COc2ccc(C(=O)Nc3ccccc3C)cc2)cc1	/	10	/	-2	5.8*	/
CSc1ncccc1C(=O)Nc1nc2ccc(Oc3ccccc3)cc2s1	/	-8	/	4.8*	0	/
CSc1sc2ccccc2[n+]1CCCS(=O)(=O)[O-]	/	-10	3	-1	-2	26*
CCOc1ccc(Cn2nnc(C(=O)NCCc3ccc(Cl)cc3)c2N)cc1	2	-17	8	5.1*	1	-1
N#CC1=C(N)Nc2ncnn2C1c1ccccc1 (stereo not drawn)	/	-1	/	-1	0	/
O=C(CCN1C(=O)/C(=C/c2ccccc2)SC1=S)NNC(=O)c1cccnc1	/	-13	/	6.6*	-2	/
O=C(COC(=O)CC(NC(=O)c1ccccc1Cl)c1ccccc1)Nc1cccc(F)c1 (stereo not drawn)	/	-2	/	2	-1	/
O=C(N/N=C/c1ccccc1[N+](=O)[O-])c1ccc(COc2ccccc2-c2ccccc2)cc1	/	-3	/	7.3*	-1	/
CC(C)CCC(C)N=Cc1c(O)n(Cc2ccccc2)c(=O)c2ccccc12 (stereo not drawn)	-4	-11	6	0	-1	-4
CN(Cc1ccccc1)Cc1nc2c(c(=O)n(C)c(=O)n2C)n1Cc1ccc(F)cc1	-4	-3	0	-1	-1	39*
COc1ccccc1CNC(=O)c1c(N)n(CCCN2CCOCC2)c2nc3ccccc3nc12	/	-16	-93	-2	28*	58*
CCCCc1ccc(NC(=O)COc2ccc(C(=O)Nc3ccccc3OC)cc2)cc1	/	6	/	-2	-1	/
CCCCNC(=O)c1cc2c(=O)n3cccc(C)c3nc2n(Cc2ccccc2)c1=N	5	4	/	-5	7.7*	/
O=C(NCc1nc(-c2ccccc2)no1)c1cccs1	4	-9	4	-1	-2	2
COC(=O)C1=C(C)N(C)C(C)=C(C(=O)OC)C1c1ccsc1	14	0	12	-1	-1	-4
CCc1ccc(NC(=O)C2(c3ccccc3)CC2(Cl)Cl)cc1 (stereo not drawn)	/	5	4	-3	-2	25*
CCCCOc1ccccc1C1C(C(=O)OC)=CN(CC)C=C1C(=O)OC	-10	-7	-47	-1	16*	24*
CCOc1ccc(Cn2c3ccc(OC)cc3c3nc4ccccc4nc32)cc1	/	7	/	-3	-2	/
COc1ccc(NC(=O)c2cc3c([nH]c4ccccc43)c(C)n2)cc1	/	3	/	1	-2	/
COc1ccc(CN=C2NC(=O)CC(C(=O)Nc3ccccc3C)S2)cc1 (stereo not drawn)	/	-22	/	6.0*	-1	/
O=C(COC(=O)C(O)c1ccccc1)c1ccc2c(c1)OCCO2 (stereo not drawn)	1	-3	27	-2	-1	-5
Cc1c(NC(=O)c2ccccc2NS(=O)(=O)c2ccc(Br)cc2)c(=O)n(-c2ccccc2)n1C	-10	-2	7	5.3*	0	-3
SMILES	MRP reversal	GALR2 blocker	S1P2 antag	MRP-1 activ	GALR2 agonist	S1P2 agonist
COc1ccc(C(=O)NCC(=O)OCC(=O)Nc2c(C)n(C)n(-c3ccccc3)c2=O)cc1	-3	14	8	-2	-2	-9
COC(=O)C1=CN(C)C=C(C(=O)OC)C1c1ccccc1Cl	-1	-10	-24	-2	16*	23*
CC1(C)C(=O)OC(c2ccccc2)C2(CCCC2)C1=O (stereo not drawn)	0	2	-28	0	-1	2
O=C(Nc1cccc(F)c1)C1CCCN1S(=O)(=O)c1cccc2cccnc12 (stereo not drawn)	14	1	19	1	-2	-2
COc1ccc(CN=C2NC(=O)CC(C(=O)Nc3ccc([N+](=O)[O-])cc3C)S2)cc1 (stereo not drawn)	/	-4	/	4	-1	/
CCCCN(C(=O)Cc1cccs1)c1nnc(-c2cccnc2)s1	22	21	-9	5.8*	-2	-3
Cc1ccc(-c2oc3ccccc3c(=O)c2O)cc1	-8	20	/	-2	0	/
Nc1c(C(=O)NCc2ccc3c(c2)OCO3)c2nc3ccccc3nc2n1CCCN1CCOCC1	-5	-15	-38	-4	32*	41*
O=C(Cc1csc(-c2ccccc2)n1)Nc1ccc(C(F)(F)F)cc1	/	1	/	-1	0	/
CCOC(=O)CC(=O)CSc1nc2c(c(-c3cccs3)c1C#N)CCC2	/	-9	/	0	0	/
CCOCCCNC(=O)C(c1ccccc1)N(Cc1cccs1)C(=O)CNC(C)=O (stereo not drawn)	/	12	/	-1	-1	/
COc1ccc(OC)c(NC(=O)CSc2nnc(CNC(=O)COc3ccc(Cl)cc3)o2)c1	13	1	26	5.6*	0	-4
COc1ccc(-c2cc(C(=O)Nc3c(C)nn(Cc4ccccc4Cl)c3C)no2)cc1OC	-8	12	20	-3	-2	-9
CCn1c(COc2ccc(C)cc2)nnc1SCc1nc2ccccc2[nH]1	-8	15	2	7.6*	-2	-4
O=C(c1cccnc1)N1C2CCC1CC(O)(c1ccc(F)cc1)C2 (stereo not drawn)	3	-1	-3	-1	0	2
CC(C)CC1CC(=O)OC1(C)C(=O)CSc1nc2ccccc2s1 (stereo not drawn)	22	9	10	-2	-1	-5
CC(C)C(c1nnnn1Cc1ccccc1)N1CCc2ccccc2C1 (stereo not drawn)	12	2	/	-1	-2	/
CC(=O)NC1=NN(C(C)=O)C(C)(CCS(=O)(=O)c2ccc(Br)cc2)S1 (stereo not drawn)	/	-1	/	-1	6.9*	/
COc1ccccc1NS(=O)(=O)c1ccc(NC(C)=O)cc1	7	-18	-21	-3	-2	-4
Cc1cccn2c(=O)c3cc(C(=O)NCCN4CCOCC4)c(=N)n(CCc4ccccc4)c3nc12	-5	-29	-32	-3	7.9*	39*
O=C(c1ccc(CSc2nc3ccncc3[nH]2)cc1)N1CCCCC1	/	8	/	-1	-2	/
O=C1NC(=O)C2(COC(c3ccccc3Cl)OC2)S1 (stereo not drawn)	/	8	/	7.2*	-1	/
CCOC(=O)c1c(CN(C)C)n(-c2ccc(C)cc2)c2cc(Br)c(O)cc12	/	-8	/	-4	-2	/
COc1ccc(C(=O)C(CN2CCOCC2)c2ccccc2)cc1F (stereo not drawn)	1	33*	7	-3	-1	-5
S=c1nc[nH]c2c1sc1nc(-c3ccccc3)c3c(c12)CCCC3	/	-21	/	-2	1	/
CCC(=O)Nc1ccc(Br)c(Cl)c1	21	4	17	-1	-2	-1
CCC(C)NC(=O)c1ccccc1C(=O)NC(C)CC (stereo not drawn)	/	-16	58*	0	-2	-1

Screening data from PubChem BioAssay.
